PubChem BioAssay (EPA / NIEHS)
Where “and” joins values, the source holds several entries; their conditions need not be identical. Equal entries are not always repeated. Calls of active or inactive are those of the source. The calls were made as follows: active = hit-call score of the fitted dose curve at least 0.9, where 1 is the maximum; inactive = score below 0.9.

The molecules below were run on Interleukin-8 (IL8), CXCL8 (gene 3576) (assay: BSK_KF3CT_IL8: BioMAP Diversity Plus: KF3CT Assay for Interleukin-8 (IL8) Biomarker Activity (AID 2284254)). Settings: primary human keratinocytes with fibroblasts.
Outline: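 ELISA detection of IL-8 from a human skin co-culture, keratinocytes with foreskin fibroblasts, at 24 h following chemical exposure, with gain of signal scored against DMSO controls.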

SMILES	outcome	AC50
FC(F)(F)C(F)(F)C(F)(F)CC1CO1 (stereo not given)	inactive	
OCC(F)(F)C(F)(F)C(F)(F)C(F)(F)C(F)(F)C(F)(F)C(F)(F)C(F)(F)CO		47.4 µM (active) and 50.4 µM (active)
FC(F)(F)C(F)(F)C(F)(F)C(F)(F)C(F)(F)C(F)(F)C(F)(F)CCI	inactive	
NC(O)(C(F)(F)F)C(F)(F)F	inactive	
OCCCCC(F)(F)C(F)(F)C(F)(F)C(F)(F)F	inactive	
O=C(F)C1(F)C(F)(F)C(F)(F)C(F)(F)C(F)(F)C1(F)F	inactive	
OC(O)C(F)(F)C(F)(F)F	inactive	
CN(C(=O)C(F)(F)C(F)(F)C(F)(F)F)[Si](C)(C)C	inactive	
OCCCC(F)(F)C(F)(F)C(F)(F)C(F)(F)C(F)(F)C(F)(F)C(F)(F)C(F)(F)F		17.1 µM (active) and 13.7 µM (active)
O=C(O)CCC(F)(F)C(F)(F)C(F)(F)F	inactive	
NC(=O)C(F)(F)C(F)(F)C(F)(F)C(F)(F)C(N)=O	inactive	
NC(=O)C(F)(F)C(F)(F)C(F)(F)F	inactive	

What follows are molecules tested on Macrophage Inflammatory Protein-1 Alpha (MIP1a), CCL3 (gene 6348) (assay: BSK_IMphg_MIP1a: BioMAP Diversity Plus: IMphg Assay for Macrophage Inflammatory Protein-1 Alpha (MIP1a) Biomarker Activity (AID 2284255)). Settings: primary human endothelial cells with macrophages.
Outline: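 Co-culture of human venular endothelial cells and macrophages exposed to compounds for 24 h; MIP-1a measured by ELISA relative to DMSO. Cytotoxicity assessed in parallel cultures by sulforhodamine B total-protein staining at 560 nm.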

SMILES	outcome	AC50
FC(F)(F)C(F)(F)C(F)(F)CC1CO1 (stereo not given)	inactive	
OCC(F)(F)C(F)(F)C(F)(F)C(F)(F)C(F)(F)C(F)(F)C(F)(F)C(F)(F)CO		50 µM (active) and 51.6 µM (active)
FC(F)(F)C(F)(F)C(F)(F)C(F)(F)C(F)(F)C(F)(F)C(F)(F)CCI	inactive	
NC(O)(C(F)(F)F)C(F)(F)F	inactive	
OCCCCC(F)(F)C(F)(F)C(F)(F)C(F)(F)F	inactive	
O=C(F)C1(F)C(F)(F)C(F)(F)C(F)(F)C(F)(F)C1(F)F	inactive	
OC(O)C(F)(F)C(F)(F)F	inactive	
CN(C(=O)C(F)(F)C(F)(F)C(F)(F)F)[Si](C)(C)C	inactive	
OCCCC(F)(F)C(F)(F)C(F)(F)C(F)(F)C(F)(F)C(F)(F)C(F)(F)C(F)(F)F		41 µM (active) and 56.7 µM (active)
O=C(O)CCC(F)(F)C(F)(F)C(F)(F)F	inactive	
NC(=O)C(F)(F)C(F)(F)C(F)(F)C(F)(F)C(N)=O	inactive	
NC(=O)C(F)(F)C(F)(F)C(F)(F)F	inactive	

Each molecule was assayed on Plasminogen activator inhibitor-1 (PAI1), SERPINE1 (gene 5054) (assay: BSK_MyoF_PAI1: BioMAP Diversity Plus: MyoF Assay for Plasminogen activator inhibitor-1 (PAI1) Biomarker Activity (AID 2284256;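 as to outcome: PAI-1 protein level measured by ELISA in fibroblast cultures; PAI-1 read 24 h after compound addition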)). Settings: primary human lung fibroblasts.
Outline: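 Activity reflects increased PAI-1, determined by ELISA and compared with DMSO, in human lung fibroblasts treated for 24 h.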

SMILES	outcome	AC50
CCN(CC)c1ccc(N=Nc2ccccc2)cc1	inactive	
CC(C)(C)c1cc(CCC(=O)NCCCCCCNC(=O)CCc2cc(C(C)(C)C)c(O)c(C(C)(C)C)c2)cc(C(C)(C)C)c1O	inactive	
Cc1cc(C)c(O)c(C(C)(C)C)c1		36.4 µM (active)
O=C=Nc1cccc2c(N=C=O)cccc12	inactive	
Brc1nc2ccccc2s1	inactive	
CC(C)CCCC(C)CCO (stereo not given)	inactive	
CCN(CC)c1ccc(C=O)cc1	inactive	
CCN(CC)c1ccc(C=O)c(O)c1		20 µM (active)
C[C@]12CC[C@H]3C(=CCc4cc(O)ccc43)[C@@H]1CCC2=O	inactive	
Cc1ccc(S(=O)(=O)C(I)I)cc1		8.61 µM (active)
CC1=CC2C3C=CC(C3)C2C1C (stereo not given)	inactive	
